From article PMC5700166 come the findings set out here.

Where a chain is given by its changes, count along the chain named.

Holding throughout (assay): protein-binding microarray (PBM); PBM: ~300 nM protein, 6 mM HEPES pH 7.8, 80 mM KCl, 0.5 mM EDTA, 0.5 mM EGTA, 6% glycerol, 35 ng/ul poly-dIdC, 1% milk, 1 h, room temperature; Ap Aiptasia and Nv Nematostella (sea anemones) / Co Capsaspora / Aq Amphimedon (sponge) / Dm Drosophila / Hu human; RHD is the Rel homology domain; high values mean tight binding
Common to all, as to conditions: dsDNA, one strand shown

Test [1] addresses T1, GST-Ap-NF-kB RHD (Exaiptasia pallida (Aiptasia), UniProt A0A913YAJ5 2-422).
T1 sequence: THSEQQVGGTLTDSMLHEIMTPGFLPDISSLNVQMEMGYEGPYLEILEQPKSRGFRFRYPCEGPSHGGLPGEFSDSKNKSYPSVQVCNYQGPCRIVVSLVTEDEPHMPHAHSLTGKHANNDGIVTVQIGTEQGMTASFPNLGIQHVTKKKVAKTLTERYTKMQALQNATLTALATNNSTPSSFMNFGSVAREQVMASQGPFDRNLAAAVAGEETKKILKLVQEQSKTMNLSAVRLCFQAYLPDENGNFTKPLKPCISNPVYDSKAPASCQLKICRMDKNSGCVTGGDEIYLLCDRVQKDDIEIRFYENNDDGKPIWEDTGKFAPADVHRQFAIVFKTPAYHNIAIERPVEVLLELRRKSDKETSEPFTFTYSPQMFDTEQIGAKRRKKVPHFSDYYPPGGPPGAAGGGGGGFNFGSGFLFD

The target in test [2] is T2, GST-Nv-NF-kB (Cys allele) (Nematostella vectensis, UniProt E5G601 2-411).
T2 sequence: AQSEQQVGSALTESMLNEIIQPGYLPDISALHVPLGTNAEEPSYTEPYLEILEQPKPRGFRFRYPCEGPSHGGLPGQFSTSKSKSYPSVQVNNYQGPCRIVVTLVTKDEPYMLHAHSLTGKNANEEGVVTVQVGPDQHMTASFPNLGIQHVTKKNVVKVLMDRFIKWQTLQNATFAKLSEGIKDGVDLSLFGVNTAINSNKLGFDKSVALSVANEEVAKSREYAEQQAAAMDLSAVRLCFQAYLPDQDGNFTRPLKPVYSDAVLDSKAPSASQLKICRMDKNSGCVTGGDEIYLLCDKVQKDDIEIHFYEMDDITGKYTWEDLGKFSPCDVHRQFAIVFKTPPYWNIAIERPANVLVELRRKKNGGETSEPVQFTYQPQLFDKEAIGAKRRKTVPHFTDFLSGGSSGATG

In test [3] the target is T3, GST-Nv-NF-kB (Ser allele) (Nematostella vectensis, UniProt A7UNT2 2-411).
T3 sequence: T2 sequence with Q21R, C66S, S207N, E215Q, V217A, E225K, A268E, D399E

For test [4], the target named is T4, GST-Co-NF-kB (Capsaspora owczarzaki, UniProt F1ARL5 200-546).
T4 sequence: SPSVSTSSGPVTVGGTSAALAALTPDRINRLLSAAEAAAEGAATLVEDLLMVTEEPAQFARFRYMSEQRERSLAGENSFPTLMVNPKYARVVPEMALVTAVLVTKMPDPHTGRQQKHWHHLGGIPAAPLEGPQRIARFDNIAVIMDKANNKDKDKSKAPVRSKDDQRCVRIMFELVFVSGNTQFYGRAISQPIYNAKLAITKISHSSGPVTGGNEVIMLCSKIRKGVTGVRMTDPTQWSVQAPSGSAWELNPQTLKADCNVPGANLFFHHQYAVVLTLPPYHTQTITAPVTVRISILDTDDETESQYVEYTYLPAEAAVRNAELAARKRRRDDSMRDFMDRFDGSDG

In test [5] the target is T5, GST-Dm-Relish (Drosophila melanogaster, UniProt Q94527 99-473).
T5 sequence: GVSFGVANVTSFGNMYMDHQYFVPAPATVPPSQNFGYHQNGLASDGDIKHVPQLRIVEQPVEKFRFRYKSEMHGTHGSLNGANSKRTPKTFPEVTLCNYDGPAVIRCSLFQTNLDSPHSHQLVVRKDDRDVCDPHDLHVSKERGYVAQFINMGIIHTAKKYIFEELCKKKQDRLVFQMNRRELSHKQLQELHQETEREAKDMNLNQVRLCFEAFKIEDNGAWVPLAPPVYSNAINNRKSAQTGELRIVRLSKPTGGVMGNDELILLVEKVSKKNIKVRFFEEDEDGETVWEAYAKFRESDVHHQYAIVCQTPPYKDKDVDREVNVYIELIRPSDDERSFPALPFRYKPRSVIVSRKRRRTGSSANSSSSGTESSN

Test [6] addresses T6, GST-Aq-NF-kB (Amphimedon queenslandica, UniProt A9Y5G7 2-389).
T6 sequence: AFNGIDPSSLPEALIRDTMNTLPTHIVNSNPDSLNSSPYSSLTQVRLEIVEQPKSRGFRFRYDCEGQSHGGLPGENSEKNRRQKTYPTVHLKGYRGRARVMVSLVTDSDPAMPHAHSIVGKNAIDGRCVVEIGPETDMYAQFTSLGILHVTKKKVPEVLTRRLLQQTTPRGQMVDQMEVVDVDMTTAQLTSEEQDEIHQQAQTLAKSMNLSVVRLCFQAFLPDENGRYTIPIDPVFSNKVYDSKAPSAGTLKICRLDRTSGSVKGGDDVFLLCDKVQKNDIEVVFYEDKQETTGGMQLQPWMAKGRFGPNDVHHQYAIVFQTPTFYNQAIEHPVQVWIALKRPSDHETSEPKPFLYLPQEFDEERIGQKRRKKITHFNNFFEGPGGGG

Test [7] has as its target GST-Hu-p50 (Homo sapiens, UniProt P19838 7-356).

GST-Hu-p50, sequence (P19838 7-356): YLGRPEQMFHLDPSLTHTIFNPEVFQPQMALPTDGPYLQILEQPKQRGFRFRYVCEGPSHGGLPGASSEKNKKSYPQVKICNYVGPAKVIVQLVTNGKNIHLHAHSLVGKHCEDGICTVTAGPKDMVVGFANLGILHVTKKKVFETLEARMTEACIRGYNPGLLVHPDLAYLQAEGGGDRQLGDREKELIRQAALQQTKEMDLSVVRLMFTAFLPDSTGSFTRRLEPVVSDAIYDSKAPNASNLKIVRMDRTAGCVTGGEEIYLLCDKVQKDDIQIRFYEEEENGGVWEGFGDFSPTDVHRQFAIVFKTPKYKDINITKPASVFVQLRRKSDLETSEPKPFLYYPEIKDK

In the case of “CCGATTAACATCAGCTAATTCCCTGATGTTAATCGGGTCTTGATTCGCTTGACGCTGCTG”, the binding signal in test [1] came out at 1.96 z-score; in test [2], 3.33 z-score; in test [3], 3.36 z-score; in test [4], 1.82 z-score; in test [5], 1.18 z-score; in test [6] it was 3.15 z-score. In addition, in test [7], the binding signal stood at 2.27 z-score.

Take “CCGATTAACATCAGGGGGAAACCTGATGTTAATCGGGTCTTGATTCGCTTGACGCTGCTG”: the binding signal in test [1] was found to be 8.24 z-score; in test [2] it was 8.06 z-score; in test [3] it was 9.71 z-score; in test [4] it was 9.35 z-score; in test [5], 7.54 z-score; in test [6], 7.94 z-score. For the same sequence, the binding signal in test [7] is 7.23 z-score.

Regarding “CCGATTAACATCAAGTTTCCCCCTGATGTTAATCGGGTCTTGATTCGCTTGACGCTGCTG”, the binding signal in test [1] worked out at 8.07 z-score; in test [2], 8.22 z-score; in test [3], 11.2 z-score; in test [4] it was 11.4 z-score; in test [5], 4.83 z-score; in test [6], 6.51 z-score. The same sequence came in with a binding signal in test [7] of 7.11 z-score.

Take “CCGATTAACATCACTATTTCCCCTGATGTTAATCGGGTCTTGATTCGCTTGACGCTGCTG”: the binding signal was determined as 6.35 z-score in test [1]; 7.42 z-score in test [2]; 9.8 z-score in test [3]; 8.77 z-score in test [4]; 3.62 z-score in test [5]; 4.85 z-score in test [6]. Also, the binding signal in test [7] worked out at 6.08 z-score.

Consider “CCGATTAACATCAGAATTTCCCCTGATGTTAATCGGGTCTTGATTCGCTTGACGCTGCTG”, for which the binding signal in test [1] was 9.18 z-score; in test [2] it was 10.1 z-score; in test [3], 11.5 z-score; in test [4] it was 8.73 z-score; in test [5] it was 6.98 z-score; in test [6] it was 8.28 z-score. This sequence also registered a binding signal in test [7] of 6.93 z-score.

For the sequence “CCGATTAACATCAGGGGTAATTATGATGTTAATCGGGTCTTGATTCGCTTGACGCTGCTG”, the binding signal is 3.8 z-score in test [1]; 4.02 z-score in test [2]; 4.62 z-score in test [3]; 6.05 z-score in test [4]; 2.03 z-score in test [5]; 3.96 z-score in test [6]. For the same sequence, the binding signal in test [7] is 4.51 z-score.

For the sequence “CCGATTAACATCAGGGAAAGCCCTGATGTTAATCGGGTCTTGATTCGCTTGACGCTGCTG”, the binding signal in test [1] worked out at 6.37 z-score; in test [2], 8.76 z-score; in test [3], 4.62 z-score; in test [4], 1.84 z-score; in test [5], 7.96 z-score; in test [6] it was 8.88 z-score. For the same sequence, the binding signal in test [7] was determined as 4.93 z-score.

In the case of “CCGATTAACATCAAGGGAAGTCCTGATGTTAATCGGGTCTTGATTCGCTTGACGCTGCTG”, the binding signal in test [1] worked out at 3.99 z-score; in test [2], 4.16 z-score; in test [3], 2.7 z-score; in test [4] it was 1.08 z-score; in test [5], 7.26 z-score; in test [6], 5.77 z-score. The same sequence gave a binding signal in test [7] of 2.73 z-score.

For “CCGATTAACATCAGGGGATGAACTGATGTTAATCGGGTCTTGATTCGCTTGACGCTGCTG”, the binding signal in test [1] stood at 2.44 z-score; in test [2], 3.65 z-score; in test [3] it was 4.24 z-score; in test [4], 3.23 z-score; in test [5] it was 7.62 z-score; in test [6] it was 3.73 z-score. For the same sequence, the binding signal in test [7] turned out to be 2.94 z-score.

With “CCGATTAACATCAGGGGAGGTAATGATGTTAATCGGGTCTTGATTCGCTTGACGCTGCTG”, the binding signal in test [1] worked out at 2.69 z-score; in test [2], 2.66 z-score; in test [3], 4.61 z-score; in test [4], 3.71 z-score; in test [5] it was 1.22 z-score; in test [6], 2.71 z-score. Also, the binding signal in test [7] worked out at 2.14 z-score.

“CCGATTAACATCAACGGATTCCCTGATGTTAATCGGGTCTTGATTCGCTTGACGCTGCTG”: the binding signal in test [1] turned out to be 2.31 z-score; in test [2], 3.57 z-score; in test [3], 3.98 z-score; in test [4], 2.89 z-score; in test [5], 5.42 z-score; in test [6], 2.97 z-score. This sequence displayed a binding signal in test [7] of 1.77 z-score.

Turning to “CCGATTAACATCAGGGGTATTTATGATGTTAATCGGGTCTTGATTCGCTTGACGCTGCTG”, the binding signal in test [1] was 5.75 z-score; in test [2], 5.26 z-score; in test [3] it was 5.54 z-score; in test [4], 4.66 z-score; in test [5], 3.79 z-score; in test [6] it was 5.15 z-score. For the same sequence, the binding signal in test [7] is 5.56 z-score.
